# Sampled rows, rich in hits. Any-hit rate of the full collection: about 3%.
# MITF TRPM1 inh: inhibitors of MITF-driven TRPM1 promoter in melanoma cells; SK-MEL-5 TRPM1 promoter luciferase, 24 h; inhibition, % at 12.5 µM; 330,000 tested, 0.83% active; AID 488899;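 active means mean inhibition across replicates of 60% or more, whatever share of single replicates reaches that level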
# MITF TRPM1 HTS: increases MITF-driven TRPM1 promoter luciferase signal; SK-MEL-5 TRPM1-promoter luciferase, 24 h; % of positive control, neutral wells = 0; activation, % at 12.5 µM; 300,000 tested, 0.75% active; AID 588334;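 active means mean activation of at least 80% with every replicate also reaching 80%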;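 further: 0% = neutral control wells and 100% = parthenolide positive control wells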
# TWEAK-Fn14 inh: blocks TWEAK-Fn14 interaction in a reporter cell assay; TWEAK-stimulated Fn14 reporter cells, luciferase luminescence, 8 h; inhibition, % at 10 µM; 360,000 tested, 2% active; in the data active means inhibition above about 50%
# LGR2 inh: blocks bursicon-induced cAMP signaling via Drosophila LGR2; HEK293 LGR2, CRE-luciferase, bursicon-stimulated, 4 h; inhibition, % at 9.99 µM; 380,000 tested, 0.35% active; AID 720647;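 active means drop in luminescence signal, shown as inhibition above about 50% in the replicate tests, limit read from the data, passing the limit was not always enough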;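 further: agonist challenge used bursicon conditioned medium at about half maximal strength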
# TROY signal inh: blocks TROY-dependent signaling in reporter cells; 360,000 tested, 0.98% active; Q293 LMP1-TROYcd NF-kB luciferase reporter, 4 h; inhibition, % at 10 µM;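 active means compounds whose plate-normalised and pattern-corrected inhibition of the luciferase reporter signal at the single screening dose is 50% or more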
# LMP1 NFkB inh: reduces LMP1-driven NF-kappaB luciferase signal. AID 504558. LMP1-induced NF-kappaB luciferase reporter cells, luminescence. 350,000 tested, 0.69% active. inhibition, % at 12.5 µM; in the data active means inhibition above about 41%;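 further: 0% = neutral control wells and 100% = reference inhibitor control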
# Active calls of the source: *; ? = inconclusive; nt = not tested or not shown.
SMILES,MITF TRPM1 inh,MITF TRPM1 HTS,TWEAK-Fn14 inh,LGR2 inh,TROY signal inh,LMP1 NFkB inh
COc1cccc(CNCCc2c[nH]c3ccccc23)c1OCc1ccccc1,94.2*,-94.5,12.9,16.2,19.6,-5.2
Cc1nnc(NC(=O)c2nc(S(=O)(=O)Cc3ccccc3C)ncc2Cl)s1,79.6*,-80.6,102.3*,-39.4,28.1,81.1*
CC(=O)n1nc(-c2ccccc2)nc1NCc1ccc(F)cc1,-31.5,29.3,-0.6,nt,-35.7,-2.2
O=C(NCC[C@H]1CC[C@H](NC(=O)c2cccnc2)[C@H](CO)O1)Nc1ccc(C(F)(F)F)cc1,nt,nt,nt,25.2,nt,nt
COc1ccc(Nc2nc(-c3ccc(OC)cc3)cs2)cc1,-90.9,94.5*,-30.3,2.7,-70.9,-38.4
CS(=O)(=O)Nc1ccc2c(c1)[C@H]1C[C@@H](CC(=O)N3CCc4ccccc4C3)O[C@H](CO)[C@H]1O2,nt,nt,nt,2.0,nt,nt
CC1=NN(C(N)=S)C(=O)C1N=Nc1cccc(C(=O)O)c1 (centres undefined),19.1,nt,6.3,60.7*,2.8,48.8*
C[C@H](CO)N1C[C@H](C)[C@H](CN(C)Cc2ccc3c(c2)OCO3)Oc2ccc(NC(=O)c3ccncc3)cc2C1=O,nt,nt,nt,2.6,nt,nt
Cn1c(NCC(O)c2ccccc2)nc2c1c(=O)n(Cc1ccc(Cl)cc1)c(=O)n2C (centres undefined),1.3,nt,19.6,8.4,12.8,-0.1
Cc1cccc(C(=S)N2CCOCC2)n1,-6.7,6.2,9.8,2.2,-10.7,1.3
COc1ccc(C(C(=O)NC2CCCCC2)N(Cc2cccs2)C(=O)Cc2c[nH]c3ccccc23)cc1 (centres undefined),18.6,-17.8,64.7*,nt,29.6,2.4
COCC1CCN(C(=O)c2cc(COc3ccc4c(c3)CCCC4)on2)C1 (centres undefined),3.5,0.7,9.7,-26.6,-22.4,-3.5
COc1ccc(NC(=O)Nc2ccc3c(c2)C(=O)N([C@@H](C)CO)C[C@H](C)[C@H](CN(C)C(=O)Nc2c(C)noc2C)O3)cc1,nt,nt,nt,-17.9,nt,nt
CCC(=O)N1C[C@H](O)COC[C@H]2O[C@H](CC(=O)NCc3ccccc3Cl)CC[C@@H]21,nt,nt,nt,-9.2,nt,nt
COCC(=O)N1[C@@H](CO)[C@@H](c2ccc(-c3cccc(OC)c3)cc2)C12CN(C(C)=O)C2,nt,nt,nt,-14.0,nt,nt
COc1ccc(CN(C)C[C@H]2OCCCC[C@@H](C)Oc3ccc(NC(=O)c4ccncc4)cc3C(=O)N([C@@H](C)CO)C[C@@H]2C)cc1,nt,nt,nt,1.8,nt,nt
CCCC(=O)Nc1ccc2c(c1)C(=O)N(C)[C@H]1CC[C@@H](CC(=O)NCCc3ccccc3)O[C@@H]1CO2,nt,nt,nt,0.9,nt,nt
COc1cc(C(=O)OC(C)C(=O)NC2CCCCC2C)c([N+](=O)[O-])cc1OC (centres undefined),-8.4,9.0,-7.6,16.3,-12.7,3.3
Cc1cc(C(=O)N/N=C/c2c(C)nn(-c3ccccc3)c2Cl)n[nH]1,nt,nt,-19.4,-10.4,-11.5,nt
c1cncc(CNc2ncnc3ccc(-c4ccoc4)cc23)c1,6.8,0.5,83.9*,8.1,46.8,46.5*
Cc1nc(N2CCN(c3ccccn3)CC2)c2c(C)c(C(=O)Nc3c(C)cc(Br)cc3C)sc2n1,14.2,-14.1,35.1,20.8,8.7,12.8
Cc1cc(NC(C)c2ccccc2)n2ncc(-c3ccccc3)c2n1 (centres undefined),-121.5,121.7*,-0.5,-141.0,18.7,-61.6
COc1ccc(NC(=S)Nc2ccccn2)cc1,-73.7,?,-4.5,-41.7,-92.0,-24.0
COc1ccc(NC(=S)N2CCC(c3ccccc3)C2)cc1 (centres undefined),-106.7,108.1*,-4.1,-90.0,-60.4,-11.4
COc1cccc(OCc2cc(/C=N/Nc3ccc(C(=O)O)cc3)ccc2OC)c1,6.3,-3.6,2.7,9.4,-10.4,-0.1
SMILES,MITF TRPM1 inh,MITF TRPM1 HTS,TWEAK-Fn14 inh,LGR2 inh,TROY signal inh,LMP1 NFkB inh
C[C@@H]1CN([C@H](C)CO)C(=O)c2cccc(NS(=O)(=O)c3ccccc3)c2O[C@@H]1CN(C)C(=O)Nc1cccc2ccccc12,nt,nt,nt,-14.0,nt,nt
CCOC(=O)/C=C/c1ccc2oc3ccccc3c(=O)c2c1,-88.3,97.2*,16.6,-170.0,-13.4,-16.5
O=C(OCC(=O)N1CCN(C(=O)c2ccco2)CC1)c1ccccc1C(=O)c1ccccc1,10.9,-11.2,78.8*,nt,nt,-10.1
C[C@@H]1CN([C@H](C)CO)C(=O)c2c(c3ccccc3n2C)-c2ccccc2CO[C@@H]1CN(C)C(=O)[C@H](C)c1ccccc1,nt,nt,nt,11.2,nt,nt
COc1ccccc1-c1cn(CC[C@H]2CC[C@@H](NC(=O)c3cnccn3)[C@H](CO)O2)nn1,nt,nt,nt,6.2,nt,nt
CCC[C@@H](CNC)NC[C@H](Cc1ccccc1)NCCCCc1ccccc1,93.6*,-92.6,-40.8,6.5,-20.5,-12.3
O=C(COc1ccccc1[N+](=O)[O-])Nc1ccc2oc(=O)ccc2c1,-6.0,6.9,-19.3,-10.8,-2.7,5.0
Oc1ccc2ccccc2c1/C=N/Nc1nnc(-c2ncc[nH]2)c2ccccc12,21.1,nt,30.5,nt,5.7,59.4*
Cc1nn(S(=O)(=O)c2cccs2)c(C)c1Sc1ccc([N+](=O)[O-])cc1,10.5,-6.2,50.3*,nt,34.9,9.6
C[C@H](CO)N1C[C@H](C)[C@@H](CN(C)C(=O)NC2CCCCC2)Oc2ccc(NC(=O)CCCN(C)C)cc2C1=O,nt,nt,nt,10.2,nt,nt
COc1ccc(S(=O)(=O)Nc2cccc3c2O[C@@H](CN(C)C(=O)NC(C)C)[C@@H](C)CN([C@@H](C)CO)C3=O)cc1,nt,nt,nt,-21.0,nt,nt
Cc1ccn2cc(-c3cccc(NC(=O)C(C)C)c3)nc2c1,-48.8,34.1,-33.7,-12.2,-72.5,-1.9
Cc1ccsc1CN(C)c1ncnc2ccc(-c3ccoc3)cc12,nt,nt,68.3*,6.9,29.6,nt
COc1ccc(NC(=O)Nc2cccc3c2O[C@@H](CN(C)Cc2ccc(Cl)c(Cl)c2)[C@H](C)CN([C@@H](C)CO)C3=O)cc1,nt,nt,nt,11.1,nt,nt
CC(C)N(C(=O)c1sc2cc([N+](=O)[O-])ccc2c1Cl)C(C)C,8.0,nt,-10.5,nt,-18.4,13.6
Cc1cc(/C=C2\SC(=S)N(Cc3ccco3)C2=O)c(C)n1-c1ccccc1,-20.6,24.8,62.3*,2.3,4.0,0.1
O=C1C=C(Nc2cccc3cccnc23)c2ccccc2C1=O,80.1*,nt,28.3,-9.8,2.9,3.3
COc1ccc(-c2cnc3c(c2)C(=O)N([C@H](C)CO)C[C@@H](C)[C@H](CN(C)C(=O)C2CC2)O3)cc1,nt,nt,nt,-2.9,nt,nt
O=C1/C(=C/c2ccc(O)cc2)COc2ccccc21,-34.2,35.8,65.6*,-19.6,14.5,-1.4
CCN(CC)c1nc(Oc2ccc(C(=O)NN)cc2)nc(Oc2ccc(C(=O)NN)cc2)n1,-10.4,10.7,-24.8,16.3,53.4*,3.8
c1ccc2c(c1)OCC(c1csc3ncnc(N4CCCCC4)c13)O2 (centres undefined),7.4,-6.8,50.5*,nt,33.0,9.4
O=c1oc(/C=C/c2ccco2)nc2sc3c(c12)CCC3,-80.3,81.9*,-1.0,3.8,-0.7,1.3
COC(=O)c1ccccc1NC(=S)NC(=O)c1cccc2ccccc12,-4.5,nt,59.8*,nt,26.7,6.1
Clc1ccc(Cc2nc(-c3ccncc3)no2)cc1,-5.3,5.4,-3.6,-4.6,4.9,10.6
